From PubChem
A selection: hits, their analogues and other compounds. The true share with any hit is near 3.2%.
Pol III holo inh – DNA polymerase III holoenzyme inhibition. reconstituted DNA polymerase III holoenzyme replication, biochemical. Potency, µM (titrated, usually from 57.1 µM). actives 0.25% (n = 71,000). AID 603
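Reconstituted *E. coli* holoenzyme (0.35 nM Pol III, 1 nM beta, 154 nM SSB, 2 nM primase) was preincubated with compound for 15 min at RT. Synthesis on 1.4 nM ssM13Gori ran 35 min, then was stopped with PicoGreen/EDTA and read as dsDNA fluorescence.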
UbGFP stabilizer – proteasome inhibitors stabilizing ubiquitin-GFP reporter; 67,000 tested, under 10 active; Ubiquitin-GFP reporter cells, proteasome inhibition, GFP fluorescence; response scale: untreated = 0%, 10 µM MG-132 = 100%; Potency, µM (series often up to 45.9 µM), most hits filed as activators; active = well fitted activation curve with a large enough effect, not every such curve was filed as active; inconclusive = small, poorly fitted or top-dose-only effect, or another doubt; inactive = no such curve, though single readings can be large or run the other way
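U2OS Ub(G76V)-GFP reporter; O/N plating, 0.5% FBS; cpd 46 uM–2.9 nM, 4 h, 37 °C; GFP+ cell count, 488/515 nm; norm. to basal vs 10 uM MG-132; CRC fit.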
HBB splice mod – hemoglobin beta splicing modulation; HBB splicing reporter cell assay, activation; EGFP reporter with mutant IVS2-654 intron; response scale: normalised to 500 nM splice-correcting PNA; Potency, µM (doses to about 46.1 µM), actives largely listed as activators; actives 0.06% (n = 65,000); AID 925
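Compounds were applied for 2 days to HeLa EGFP-654 cells, 500/well in Optimem with 2% FCS. The reporter's EGFP is disrupted by mis-splicing of beta-globin intron IVS2-654. Readout: summed well GFP fluorescence from 488 nm laser scanning; reference was 500 nM antisense […] 654 PNA.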
Epigenetic mod – epigenetic GFP locus derepression in mouse cells; mouse C127i GFP locus derepression, cytometry, 30 h; Potency, µM (doses to about 46.1 µM); actives 0.09% (n = 68,000)
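Murine C127i mammary cells carrying a silenced, stably integrated CMV-driven GFP reporter were treated with compound for 30 hours at 37 C. After PBS washes, GFP-positive cells were counted by laser-scanning microplate cytometry.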
Tau fil binding – binders of human tau filaments; P10636; recombinant tau filaments, thioflavin S fluorescence, 15 h; filaments grown with octadecylsulfate alongside compound; Potency, µM (titrated, usually from 57.1 µM); actives 2% (n = 71,000); AID 596;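 note: actives lower thioflavin S fluorescence by blocking filaments or displacing dye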
Target sequence (P10636 whole entry, looked up): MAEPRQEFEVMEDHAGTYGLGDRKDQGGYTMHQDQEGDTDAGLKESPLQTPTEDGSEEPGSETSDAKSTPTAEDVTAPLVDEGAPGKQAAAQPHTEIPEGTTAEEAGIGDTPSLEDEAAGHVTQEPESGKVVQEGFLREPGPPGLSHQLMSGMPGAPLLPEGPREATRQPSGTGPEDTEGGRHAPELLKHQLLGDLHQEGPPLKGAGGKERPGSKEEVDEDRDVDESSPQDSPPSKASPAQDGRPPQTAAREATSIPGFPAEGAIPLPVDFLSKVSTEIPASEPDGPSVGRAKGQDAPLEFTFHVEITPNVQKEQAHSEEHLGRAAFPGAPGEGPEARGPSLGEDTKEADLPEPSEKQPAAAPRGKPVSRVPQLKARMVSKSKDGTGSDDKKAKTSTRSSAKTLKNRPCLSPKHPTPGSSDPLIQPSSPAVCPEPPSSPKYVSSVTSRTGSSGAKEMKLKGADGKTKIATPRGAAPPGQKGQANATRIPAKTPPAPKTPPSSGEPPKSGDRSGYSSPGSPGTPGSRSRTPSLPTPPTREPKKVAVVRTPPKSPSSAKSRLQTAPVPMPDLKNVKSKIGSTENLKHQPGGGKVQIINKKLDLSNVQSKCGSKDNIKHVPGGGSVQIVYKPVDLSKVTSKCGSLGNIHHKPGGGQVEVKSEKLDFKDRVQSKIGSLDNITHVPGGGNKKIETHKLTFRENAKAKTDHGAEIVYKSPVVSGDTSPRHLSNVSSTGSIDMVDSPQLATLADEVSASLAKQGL
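Tau 2 uM in ThS buffer dispensed; compound added; 60 uM ODS added (finals 1 uM tau, 30 uM ODS); 15 h 37 C; fluor ex450/em510.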
ALOX15 inhib – inhibitors of human 15-lipoxygenase (ALOX15); P16050; purified 15hLO-1, xylenol orange hydroperoxide absorbance; Potency, µM (doses to about 57.1 µM), actives largely listed as inhibitors; actives 1.4% (n = 74,000); AID 887; note: nearly all actives have a fitted effect of over 55% in size
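Readout: Fe(III)-xylenol orange absorbance, 573-to-405 nm ratio as reaction progress. Enzyme 40 nM purified human 15hLO-1, substrate 50 uM arachidonic acid, 6 min RT after 15 min compound preincubation; Hepes pH 7.5 buffer with Triton X-100.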
Hits are given with their value; [ ] = remark or other dose. Unless noted, calls come from the whole dose curve; as a rule, active = well fitted curve in the direction sought with a large enough effect; inconclusive = small, poorly fitted or top-dose-only effect, or another doubt; inactive = no such curve, though single readings can be large; an effect the other way counts as inactive or inconclusive.

Results for O=c1c2ccccc2sn1-c1cc(S(=O)(=O)N2CCOCC2)ccc1N1CCOCC1 ?
Pol III holo inh: inactive; UbGFP stabilizer: inactive; HBB splice mod: inactive; Epigenetic mod: inactive; Tau fil binding: inactive; ALOX15 inhib: 15.8µM

What do the screens show for `CC(C)(C(=O)O)c1ccc([C@@H](O)CCCN2CCC(C(O)(c3ccccc3)c3ccccc3)CC2)cc1`?
Pol III holo inh: inactive; UbGFP stabilizer: inactive; HBB splice mod: inactive; Epigenetic mod: inactive; Tau fil binding: inactive; ALOX15 inhib: inactive

How did O=c1c(-c2ccccc2)nc2cnc(N3CCNCC3)nc2n1-c1ccccc1 do in these assays?
Pol III holo inh: inactive; UbGFP stabilizer: inactive; HBB splice mod: inactive; Epigenetic mod: inactive[9.22 µM]; Tau fil binding: inactive; ALOX15 inhib: 0.316µM

How did CCN(CC)CC[n+]1ccc2c(C)c3[nH]c4ccccc4c3c(C)c2c1 do in these assays?
Pol III holo inh: 4µM; UbGFP stabilizer: inactive[9.17 µM]; HBB splice mod: inconclusive; Epigenetic mod: inactive[9.22 µM]; Tau fil binding: inactive[11.4 µM]; ALOX15 inhib: inactive[11.4 µM]

What do the screens show for `CCCCCCC#CC1C=CC(OC(C)=O)C(COC(C)=O)O1` (stereo unspecified)?
HBB splice mod: inactive[9.22 µM]; ALOX15 inhib: inactive[11.4 µM]

What do the screens show for `c1ccc(C[n+]2cccc(-c3cc4ccccc4[nH]3)c2)cc1`?
Pol III holo inh: inactive[11.4 µM]; UbGFP stabilizer: inactive[9.17 µM]; HBB splice mod: inactive[9.22 µM]; Epigenetic mod: inactive[9.22 µM]; Tau fil binding: 0.32µM; ALOX15 inhib: inactive[11.4 µM]

What do the screens show for `COC(=O)c1ccc(CC(=O)c2c(C)cc(O)cc2O)o1`?
Pol III holo inh: inactive; UbGFP stabilizer: inactive; HBB splice mod: inactive; Epigenetic mod: inactive; Tau fil binding: inactive; ALOX15 inhib: 25µM

Results for CCOc1cc(-c2cc(-c3ccc(N)cc3)nc(N)c2C#N)ccc1O ?
Pol III holo inh: inactive; UbGFP stabilizer: inactive; HBB splice mod: inactive; Epigenetic mod: inactive; Tau fil binding: 32µM; ALOX15 inhib: 25µM

What do the screens show for `COc1ccc(C(=O)Nc2ccccc2C(=O)NCc2ccco2)cc1OC`?
Pol III holo inh: inactive; UbGFP stabilizer: inactive; HBB splice mod: inactive; Epigenetic mod: inactive; Tau fil binding: inactive; ALOX15 inhib: inactive

How did O=C(Nc1nc(-c2ccccn2)cs1)c1ccc(Cl)s1 do in these assays?
Pol III holo inh: inactive; UbGFP stabilizer: inactive; HBB splice mod: inactive; Tau fil binding: inactive; ALOX15 inhib: inactive

Results for Nc1ccccc1-c1nnc(SCc2ccccc2F)[nH]c1=O ?
Pol III holo inh: inactive; UbGFP stabilizer: inactive; HBB splice mod: inactive; Epigenetic mod: inactive; Tau fil binding: 16µM; ALOX15 inhib: inactive

Results for CCCCOCCCn1c(-c2ccco2)nc2nc3ccccc3nc21 ?
Pol III holo inh: inactive; UbGFP stabilizer: inactive; HBB splice mod: inconclusive; Epigenetic mod: inactive; Tau fil binding: 2µM; ALOX15 inhib: inconclusive

How did O=C(C1=C(O)C(=O)N(Cc2ccco2)C1c1cccnc1)c1cc2ccccc2o1 (stereo unspecified) do in these assays?
Pol III holo inh: inactive; UbGFP stabilizer: inactive; HBB splice mod: inactive; Epigenetic mod: inactive; Tau fil binding: inactive; ALOX15 inhib: 15.8µM

What do the screens show for `Nc1ncnc2nc(-c3ccc(N4CCOCC4)nc3)cc(-c3cccc(Br)c3)c12`?
HBB splice mod: inactive; ALOX15 inhib: 10µM

What do the screens show for `Cc1cccc(S(=O)(=O)c2c(N)n(Cc3ccco3)c3nc4ccccc4nc23)c1`?
Pol III holo inh: inactive; UbGFP stabilizer: inactive; HBB splice mod: inactive[0.369 µM]; Epigenetic mod: inactive; Tau fil binding: inactive; ALOX15 inhib: inconclusive

What do the screens show for `O=S(=O)(c1ccccc1)N1CN2CN(C1)CN(S(=O)(=O)c1ccccc1)C2`?
Pol III holo inh: inactive[11.4 µM]; UbGFP stabilizer: inactive[9.17 µM]; HBB splice mod: inactive[9.22 µM]; Epigenetic mod: inactive[9.22 µM]; Tau fil binding: inactive[11.4 µM]; ALOX15 inhib: inactive[11.4 µM]

What do the screens show for `S=c1nc(-c2ccccc2)n(Cc2ccco2)c2c1CCCC2`?
ALOX15 inhib: inactive

What do the screens show for `CCCCCCCC/C=C\CCCCCCCC(=O)O`?
Pol III holo inh: inactive; HBB splice mod: inactive; Tau fil binding: 32µM; ALOX15 inhib: inactive

Results for COC(=O)c1ccccc1NC(=O)CSc1nnnn1-c1ccc(C)cc1C ?
Pol III holo inh: inactive; UbGFP stabilizer: inactive; HBB splice mod: inactive; Epigenetic mod: inactive; Tau fil binding: 10µM; ALOX15 inhib: inconclusive

What do the screens show for `O=C(NC12CC3CC(CC(C3)C1)C2)c1cc2nc(-c3ccco3)cc(C(F)(F)F)n2n1`?
Pol III holo inh: inactive; UbGFP stabilizer: inactive; Epigenetic mod: inactive; Tau fil binding: 12.6µM; ALOX15 inhib: inactive
